# Active and inactive are the calls of the source. Unless noted, how the calls were made is not given here.
# Key:
# [1] = tested on: Wnt5a (protein binding on small-molecule microarray); test: Wnt5a binders on small-molecule microarray, primary screen, biophysical, 635/667 nm fluorescence (AID 1142); details: 635 nm fluorescence, higher = more signal;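 further: fluorescence read at 667 nm with signal to noise per printed feature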
# [2] = cell viability in Huh7 cells, primary screen, cytotoxicity control for HCV replication inhibitor project, CellTiter-Glo luminescence, basal, 48 h (AID 1143); details: Huh7 HCV replicon, higher = more signal, called active from +8 up or from −8 down;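 further: Huh7 hepatoma cells carrying a hepatitis C replication reporter with no stimulus; test concentration not given here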
# [3] = P. aeruginosa biofilm formation inhibitors, primary screen, PAO1 strain, BacTiter-Glo luminescence, LB-PBS (AID 1144); details: 12 h, higher = more signal
# [4] = CREB reporter modulators without forskolin, primary screen, cell-based, PC12, CRE-LacZ reporter, unstimulated (AID 1145); details: no forskolin, luminescence, 4.5 h, higher = more signal, called active from +8 up or from −8 down
# [5] = CREB reporter modulators under forskolin, primary screen, cell-based, PC12, CRE-LacZ reporter, forskolin-stimulated (AID 1146); details: luminescence, 4.5 h, higher = more signal, called active from +8 up or from −8 down;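 further: PC12 cells with 6xCRE LacZ reporter stimulated by forskolin 10 µM; beta-galactosidase reporter signal reflecting CREB driven transcription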
# [6] = molecular target: Streptavidin (Streptomyces avidinii) (UniProt P22629); test: streptavidin binders on small-molecule microarray, primary screen, artefact control for SMM compound annotation, biophysical, 635/667 nm fluorescence (AID 1147); details: streptavidin binding, higher = more signal;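 further: signal reflects streptavidin binding to arrayed compounds as a control protein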
# [7] = small-molecule binders of probe aInhba, primary screen, biochemical, small-molecule microarray, 635/667 nm fluorescence (AID 1148); details: higher = more signal;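 further: score merges 667nm spot fluorescence with signal-to-noise for antibody binding to printed compounds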
# [8] = molecular target: Torsin-1A (Homo sapiens) (UniProt O14656); test: torsin A binders from cell lysate, primary screen, small-molecule microarray, wild-type, 635/667 nm (AID 1149); details: COS7 hTOR1A-WT lysate, 635 nm fluorescence, higher = more signal
# [9] = molecular target: Torsin-1A (Homo sapiens) (UniProt O14656); test: small-molecule binders of mutant TOR1A in lysate, primary screen, cell lysate, small-molecule microarray, COS7 lysate, 635/667 nm fluorescence (AID 1150); details: COS7 hTOR1A mutant lysate, 635 nm fluorescence, higher = more signal;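 further: score pools 667 nm emission and signal to noise measuring lysate protein binding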
# [10] = tested on: Sonic hedgehog protein (Shh); test: small-molecule binders of Shh protein, primary screen, biochemical, small-molecule microarray, 635/667 nm fluorescence (AID 1151); details: small-molecule microarray binding, 635 nm fluorescence; higher = more signal;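 further: Shh protein binding to compounds spotted on small-molecule microarray slides; score combines spot fluorescence intensity with signal-to-noise across triplicate slides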
# [11] = E. coli DRC41 culture turbidity changes, primary screen, E. coli filamentation inducer project, strain DRC41, OD650, 48 h (AID 1152);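 further: E. coli MC1000 strain DRC41 lacking acrAB efflux pump and sulA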; details: E. coli DRC41 (acrAB sulA), higher = more signal, called active from +8 up or from −8 down
# [12] = small-molecule binders of probe aLefty1, primary screen, biochemical, small-molecule microarray, 635/667 nm fluorescence (AID 1153); details: higher = more signal;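 further: score merges spot fluorescence with signal-to-noise ratio from the scanned slide images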
# [13] = PSAC antagonists in infected red cells, primary screen, cell-based, P. falciparum Indochina, OD700, 1 h (AID 1154); details: P. falciparum Indochina infected RBC osmotic lysis, higher = more signal, called active from +8 up or from −8 down
# [14] = PSAC antagonists in infected red cells, primary screen, cell-based, P. falciparum Indochina, OD700, 2 h (AID 1155);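 further: lysis reports solute entry through the parasite surface anion channel PSAC; channel blockers reduce lysis of infected cells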; details: P. falciparum Indochina infected erythrocytes, osmotic lysis OD700; higher = more signal, called active from +8 up or from −8 down
# [15] = osmotic lysis modulators in infected erythrocytes, primary screen, PSAC antagonist project, cell-based, P. falciparum Indochina, OD700, 3 h (AID 1156); details: higher = more signal, called active from +8 up or from −8 down
# [16] = PSAC antagonists in infected red cells, primary screen, cell-based, P. falciparum Indochina, OD700, 18 h (AID 1157); details: P. falciparum Indochina infected erythrocytes, osmotic lysis OD700, 18 h; higher = more signal, called active from +8 up or from −8 down
# [17] = modulators of S6 phosphorylation in cells, primary screen, cell-based, A549, cytoblot, luminescence, serum-stimulated (AID 1158); details: A549 phospho-S6 cytoblot, 5 h, higher = more signal;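 further: serum-stimulated A549 lung adenocarcinoma cells; signal is phosphorylated S6 detected by cytoblot immunostaining with HRP secondary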
# [18] = molecular target: NADPH oxidase 2 (Homo sapiens) (UniProt P04839); test: NOX2-dependent H2O2 signal modulators, primary screen, NOX inhibitor project, cell-based, HEK293-NOX2, PMA-stimulated, Amplex Red fluorescence (AID 1159); details: 45 min, higher = more signal, called active from +8 up or from −8 down; further: test concentration not given here
# [19] = molecular target: NADPH oxidase 4 (Homo sapiens) (UniProt Q9NPH5); test: NOX4-dependent H2O2 signal modulators, primary screen, NOX inhibitor project, cell-based, HEK293-NOX4, tetracycline-induced, Amplex Red fluorescence (AID 1160); details: 45 min, higher = more signal, called active from +8 up or from −8 down
# [20] = molecular target: NADPH oxidase 5 (Homo sapiens) (UniProt Q96PH1); test: NOX5-dependent H2O2 signal modulators, primary screen, NOX inhibitor project, cell-based, HEK293-NOX5, Amplex Red fluorescence (AID 1161); details: HEK293-NOX5, ionomycin, 45 min, higher = more signal
# Sequence of NADPH oxidase 5 (Homo sapiens) (Q96PH1 whole entry, looked up): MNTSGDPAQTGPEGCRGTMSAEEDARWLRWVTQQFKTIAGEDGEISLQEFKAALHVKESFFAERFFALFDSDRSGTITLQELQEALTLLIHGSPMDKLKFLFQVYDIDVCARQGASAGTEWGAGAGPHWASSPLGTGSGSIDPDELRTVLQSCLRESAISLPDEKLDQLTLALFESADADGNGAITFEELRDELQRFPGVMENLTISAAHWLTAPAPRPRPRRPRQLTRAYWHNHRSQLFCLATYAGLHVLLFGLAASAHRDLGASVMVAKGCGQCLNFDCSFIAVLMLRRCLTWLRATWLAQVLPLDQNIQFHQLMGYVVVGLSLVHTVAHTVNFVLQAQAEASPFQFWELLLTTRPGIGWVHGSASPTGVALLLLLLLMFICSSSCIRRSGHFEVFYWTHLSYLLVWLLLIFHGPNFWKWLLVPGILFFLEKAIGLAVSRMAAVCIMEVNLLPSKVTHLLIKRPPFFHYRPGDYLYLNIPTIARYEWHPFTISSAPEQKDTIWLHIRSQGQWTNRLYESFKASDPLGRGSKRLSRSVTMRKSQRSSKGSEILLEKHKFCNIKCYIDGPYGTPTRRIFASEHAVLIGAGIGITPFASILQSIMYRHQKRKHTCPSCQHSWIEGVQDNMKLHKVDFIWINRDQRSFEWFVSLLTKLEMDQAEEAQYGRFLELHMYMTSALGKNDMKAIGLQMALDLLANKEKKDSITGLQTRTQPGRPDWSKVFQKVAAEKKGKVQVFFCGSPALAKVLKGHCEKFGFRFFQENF
# Sequence of Streptavidin (Streptomyces avidinii) (P22629 whole entry, looked up): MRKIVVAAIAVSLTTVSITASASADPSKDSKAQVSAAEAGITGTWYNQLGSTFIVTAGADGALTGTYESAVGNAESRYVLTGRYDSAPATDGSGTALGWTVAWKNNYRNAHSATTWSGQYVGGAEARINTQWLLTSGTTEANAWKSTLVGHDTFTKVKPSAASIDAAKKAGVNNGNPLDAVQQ
# Sequence of NADPH oxidase 4 (Homo sapiens) (Q9NPH5 whole entry, looked up): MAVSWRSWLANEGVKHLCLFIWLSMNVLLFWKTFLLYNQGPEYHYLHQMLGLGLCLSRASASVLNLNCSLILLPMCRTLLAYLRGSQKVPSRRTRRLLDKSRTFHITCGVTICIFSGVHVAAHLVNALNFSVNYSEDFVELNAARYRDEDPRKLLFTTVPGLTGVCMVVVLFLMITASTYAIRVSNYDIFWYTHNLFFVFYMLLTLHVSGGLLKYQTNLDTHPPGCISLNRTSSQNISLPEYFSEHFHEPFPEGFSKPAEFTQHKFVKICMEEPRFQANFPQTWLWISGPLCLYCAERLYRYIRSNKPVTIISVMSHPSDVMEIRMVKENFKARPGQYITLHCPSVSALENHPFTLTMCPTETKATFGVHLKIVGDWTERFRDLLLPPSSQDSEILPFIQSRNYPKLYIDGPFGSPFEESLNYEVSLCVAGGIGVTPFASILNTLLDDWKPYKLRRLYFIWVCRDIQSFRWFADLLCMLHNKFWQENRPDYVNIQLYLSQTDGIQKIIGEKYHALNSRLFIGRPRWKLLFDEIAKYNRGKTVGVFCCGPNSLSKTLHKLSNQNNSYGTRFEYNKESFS
# Sequence of Torsin-1A (Homo sapiens) (O14656 whole entry, looked up): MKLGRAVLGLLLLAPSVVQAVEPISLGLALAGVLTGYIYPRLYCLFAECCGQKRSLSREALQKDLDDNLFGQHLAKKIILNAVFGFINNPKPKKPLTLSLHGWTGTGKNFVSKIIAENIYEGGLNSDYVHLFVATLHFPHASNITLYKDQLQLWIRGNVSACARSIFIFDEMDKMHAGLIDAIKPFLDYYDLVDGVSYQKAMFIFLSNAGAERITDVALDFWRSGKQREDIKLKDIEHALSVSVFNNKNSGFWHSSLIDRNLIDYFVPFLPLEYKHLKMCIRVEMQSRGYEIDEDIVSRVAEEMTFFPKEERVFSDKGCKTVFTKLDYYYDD
# Sequence of NADPH oxidase 2 (Homo sapiens) (P04839 whole entry, looked up): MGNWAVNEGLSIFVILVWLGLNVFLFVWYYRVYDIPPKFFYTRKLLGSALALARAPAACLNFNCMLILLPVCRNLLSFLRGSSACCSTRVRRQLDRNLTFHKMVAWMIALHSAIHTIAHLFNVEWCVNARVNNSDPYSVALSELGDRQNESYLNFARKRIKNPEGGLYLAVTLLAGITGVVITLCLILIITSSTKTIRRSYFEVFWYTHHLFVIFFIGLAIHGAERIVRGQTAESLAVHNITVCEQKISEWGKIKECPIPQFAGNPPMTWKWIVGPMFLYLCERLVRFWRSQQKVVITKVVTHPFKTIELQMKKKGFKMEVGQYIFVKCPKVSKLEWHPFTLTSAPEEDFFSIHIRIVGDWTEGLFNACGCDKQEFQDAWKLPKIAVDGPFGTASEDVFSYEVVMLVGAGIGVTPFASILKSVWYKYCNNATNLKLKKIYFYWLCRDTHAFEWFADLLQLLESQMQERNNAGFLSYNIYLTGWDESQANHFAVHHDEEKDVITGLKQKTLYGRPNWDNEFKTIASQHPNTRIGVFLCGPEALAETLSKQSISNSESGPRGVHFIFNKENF
SMILES,composite z-score [1],z-score [2],z-score [3],z-score [4],z-score [5],composite z-score [6],composite z-score [7],composite z-score [8],composite z-score [9],composite z-score [10],z-score [11],composite z-score [12],z-score [13],z-score [14],z-score [15],z-score [16],z-score [17],z-score [18],z-score [19],z-score [20]
CN1C(=O)C2C=CC(C(O)c3ccccc3)N(Nc3ccccc3)C2C1=O (stereo not given),-0.244,0.658 (inactive),-0.231 (inactive),0.626 (inactive),-0.206 (inactive),-0.0782,-0.0195,-1.5,0.254,-1.58,-1.78 (inactive),0.242,0.0961 (inactive),1.31 (inactive),0.595 (inactive),0.974 (inactive),-1.1,-1.67 (inactive),-3.82 (inactive),-3.23
COCCOC(=O)N1C(=O)[C@@]2(c3ccccc31)[C@H](c1ccc(O)cc1)N1[C@H](c3ccccc3)[C@H](c3ccccc3)OC(=O)[C@H]1[C@@H]2C(=O)NC[C@H](O)c1ccccc1,-0.0136,-1.03 (inactive),0.494 (inactive),0.595 (inactive),1.31 (inactive),-0.551,0.0051,0.849,0.805,0.474,0.0221 (inactive),0.132,1.06 (inactive),0.664 (inactive),0.515 (inactive),0.563 (inactive),0.104,0.873 (inactive),0.0245 (inactive),0.604
COCCOC(=O)N1C(=O)[C@@]2(c3cc(C#Cc4ccc(OC)cc4)ccc31)[C@H](c1ccccc1OCCO)N1[C@H](c3ccccc3)[C@H](c3ccccc3)OC(=O)[C@H]1[C@@H]2C(=O)N1CCN(c2ncccn2)CC1,0.418,-0.915 (inactive),-0.418 (inactive),-0.199 (inactive),0.298 (inactive),0.226,-0.0405,0.617,0.374,1.05,0.148 (inactive),0.118,3.79 (inactive),3.04 (inactive),1.3 (inactive),1.76 (inactive),-0.133,0.978 (inactive),-0.00787 (inactive),0.882
CCOC(=O)C1=CCC(c2ccccc2)N(S(=O)(=O)CC[Si](C)(C)C)C1 (stereo not given),-0.386,-4.87 (inactive),-0.296 (inactive),-0.322 (inactive),0.497 (inactive),-0.192,-0.363,1.04,0.673,-0.302,-0.348 (inactive),-0.147,2.49 (inactive),0.767 (inactive),-0.0704 (inactive),0.561 (inactive),-0.215,0.183 (inactive),0.976 (inactive),-0.179
CN1C(=O)C2C=CC(C(O)c3ccc(I)cc3)N(N3CCCCC3)C2C1=O (stereo not given),0.512,-0.394 (inactive),0.175 (inactive),0.246 (inactive),0.818 (inactive),1.42,0.303,0.702,1.6,0.624,-2.04 (inactive),0.699,4.08 (inactive),0.399 (inactive),1.33 (inactive),0.701 (inactive),-1.04,-0.229 (inactive),-2.14 (inactive),-1.63
COC(=O)[C@@]1(Cc2ccc(OC)cc2)[C@H]2c3cc(C(=O)N4CCCC4)n(Cc4ccc(OC)c(OC)c4)c3C[C@H]2CN1C(=O)c1ccccc1,0.753,-2.2 (inactive),-0.139 (inactive),0.959 (inactive),-0.265 (inactive),2.03,0.955,0.201,0.695,0.464,-1.08 (inactive),1.61,4.08 (inactive),0.81 (inactive),1.92 (inactive),0.91 (inactive),0.0413,0.555 (inactive),0.235 (inactive),-3.23
O=C1c2ccccc2[C@@]2(Cc3ccccc3N(CC(F)(F)F)C2=O)[C@H](c2ccc(CO)cc2)N1Cc1ccccc1Cl,0.125,0.289 (inactive),-0.165 (inactive),-0.141 (inactive),-1.11 (inactive),0.0272,-0.0256,0.0329,0.293,1.42,0.606 (inactive),-0.677,0.902 (inactive),0.638 (inactive),0.955 (inactive),0.5 (inactive),0.258,0.0997 (inactive),-0.991 (inactive),-0.826
C=CCOC(=O)[C@H]1[C@@H]2C(=O)O[C@@H](c3ccccc3)[C@@H](c3ccccc3)N2[C@@H](c2ccc(OCCOC(=O)[C@@H]3C[C@@H]4C(=O)N5CCC[C@H]5C(=O)N4[C@@H]3c3cccc(OCCO)c3)cc2)[C@]12C(=O)Nc1ccccc12,0.537,0.0308 (inactive),-0.0247 (inactive),-0.675 (inactive),0.0527 (inactive),-0.274,0.325,0.459,0.767,1.56,-0.152 (inactive),0.603,3.47 (inactive),1.16 (inactive),3.5 (inactive),0.671 (inactive),0.605,2.26 (inactive),0.917 (inactive),0.15
COCCOC(=O)N1C(=O)[C@@]2(c3cc(C#CC4=CCCCC4)ccc31)[C@H](C(=O)Nc1nc3ccccc3s1)[C@H]1C(=O)O[C@H](c3ccccc3)[C@H](c3ccccc3)N1[C@@H]2c1ccc(OCCO)cc1,0.575,-1.49 (inactive),-1.07 (inactive),-0.258 (inactive),-0.47 (inactive),0.986,-0.0221,0.256,0.254,1.5,-1.56 (inactive),-0.333,2.63 (inactive),1.23 (inactive),-0.218 (inactive),1.59 (inactive),-0.145,1.01 (inactive),0.101 (inactive),0.468
O=C1c2ccccc2[C@](Cc2ccccc2I)(C(=O)NC2CC2)[C@H](c2ccc(CO)cc2)N1Cc1ccccc1,0.384,-2.11 (inactive),-1.02 (inactive),-0.179 (inactive),0.0053 (inactive),-0.248,0.0633,0.189,0.7,0.192,-0.102 (inactive),0.284,5.07 (inactive),0.602 (inactive),1.67 (inactive),0.181 (inactive),-0.132,-0.163 (inactive),-0.127 (inactive),-0.768
CC(CO)N1C(=O)[C@@H]2C3C(=O)OCCC/C=C\[C@H]3OC23C=CCN(c2ccc4ccccc4c2)C(=O)[C@@H]13 (stereo not given in full),-0.632,0.645 (inactive),-1.02 (inactive),-0.0737 (inactive),0.156 (inactive),-0.342,-0.0719,-1.72,-1.03,-0.256,0.453 (inactive),-0.147,1.07 (inactive),0.0843 (inactive),1.87 (inactive),0.011 (inactive),-0.13,1.03 (inactive),-0.0122 (inactive),1.97

# Reference: PubChem BioAssay
